For 40 molecules, activity results are on record in PubChem BioAssay.

The first assay deals with Tumor necrosis factor receptor superfamily member 10B (Homo sapiens) (UniProt O14763). Description: caspase-8 TRAIL sensitization, hit retest, confirmation, cell-based, NB7+caspase-8, with/without TRAIL, luminescence panel (AID 651596). The settings on record: NB7 neuroblastoma + caspase-8, TRAIL sensitization, luminescence viability, with TRAIL, mean of runs, at 10 µM, stronger effect = higher value.
Sequence of Tumor necrosis factor receptor superfamily member 10B (Homo sapiens) (O14763 whole entry, looked up): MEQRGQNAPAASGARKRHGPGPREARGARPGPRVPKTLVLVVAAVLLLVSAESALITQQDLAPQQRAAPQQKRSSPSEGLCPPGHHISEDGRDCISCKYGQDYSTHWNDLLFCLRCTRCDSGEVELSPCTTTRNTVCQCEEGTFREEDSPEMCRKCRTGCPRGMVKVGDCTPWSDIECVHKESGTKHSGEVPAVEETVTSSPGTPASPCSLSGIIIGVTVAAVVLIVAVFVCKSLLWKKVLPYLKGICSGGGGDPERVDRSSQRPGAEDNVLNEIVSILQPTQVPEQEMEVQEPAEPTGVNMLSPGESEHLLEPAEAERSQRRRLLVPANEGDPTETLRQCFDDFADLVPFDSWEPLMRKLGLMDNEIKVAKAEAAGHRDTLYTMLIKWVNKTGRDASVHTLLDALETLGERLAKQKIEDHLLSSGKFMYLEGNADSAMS
With `C=CCn1c(C)cc(C(=O)COC(=O)c2n[nH]c(=O)c3ccccc23)c1C`, the activity was found to be 74.4%.
`CC(C)(C)OC(=O)NCc1ccc(NC(=O)c2nc[nH]c2C(=O)NCCCNC(=O)c2[nH]cnc2C(=O)Nc2ccc(CNC(=O)OC(C)(C)C)cc2)cc1`: the activity turned out to be 87.7%.
Regarding `C=CCOc1ccc(/C=C/C(C)=N\O)cc1`, the activity is 57.2%.
On to `CSc1nnc(NC(=O)c2ccc3c(c2)OCO3)s1`, for which the activity stood at 76.5%.
Regarding `COC(=O)[C@@H]1Cc2c([nH]c3ccccc23)C(C)(C)N1C(=O)CCl`, the activity was found to be 99%.
Turning to `COc1ccc(C=C2C=C(C(C)(C)C)C(=O)C(C(C)(C)C)=C2)cc1OC`, the activity turned out to be 93.4%.
On the same count and under the same terms, then `Cc1ccc2nc(-c3ccccn3)oc2c1`, with 75.3%.
The same measure, in the same setting: then `Nc1c(-c2ccccc2)cnn1-c1ccccc1`, with 44.6%.
The same measure, in the same setting: in the case of `Cc1cc(C)cc(N2C(N)=NC(N)=NC2c2ccccc2F)c1` (stereo not given) it was 51.1%.
For `Cc1ccc(C2CC(c3cccs3)=NN2C(=O)CCl)cc1` (stereo not given), the activity worked out at 98.8%.
On to `CCc1ccc2nc(N(CCCN(C)C)C(=O)c3ccc(S(=O)(=O)N4CCc5ccccc5C4)cc3)sc2c1`, for which the activity was determined as 68.4%.
For the molecule `O=C(Nc1ccc(N2CCOCC2)c(F)c1)c1cccs1`, the activity came out at 48.5%.
With `CCN(CC)c1ccc(NC(=O)c2ccco2)cc1`, the activity stood at 53.6%.
The same measure, in the same setting: in the case of `O=C(NC(=S)Nc1nc2ccccc2s1)c1ccco1` it was 77.7%; in that of `COc1ccc(C2c3ccc4ccccc4c3Oc3ncn(CCCN(C)C)c(=N)c32)cc1` (stereo not given), 24.2%.
The same measure, in the same setting: then `Cc1ccc(-c2cc(C(=O)N/N=C/c3ccc([N+](=O)[O-])o3)c3ccccc3n2)o1`, with 83.8%; and `CCOc1ccc(OCC)c(NC(=O)C2CCN(c3nn4c(=O)cc(C)nc4s3)CC2)c1`, with 82%; and `O=C(Nc1nc2ccccc2[nH]1)c1ccc(F)cc1`, with 90.8%.
Still for that read-out and setting: then `CCc1ccc(-n2nc3cc(C)c(N)cc3n2)cc1`, with 64.4%; and `COc1ccc(C(=O)O/N=C(\N)c2ccccc2Cl)cc1OC`, with 95.7%.
Consider `O=C(Nc1ccc2c(c1)OCCO2)c1ccc(Br)s1`, for which the activity turned out to be 74.3%.
Same read-out and setting: in the case of `COc1ccc2c(=O)cc(-c3ccccc3)n(C)c2c1` it was 56.4%; in that of `Cc1cccn2c(=O)c3cc(C(=O)NCCc4ccccc4)c(=N)n(Cc4ccco4)c3nc12`, 19.5%; in that of `Cc1ccc(Nc2nc(N)nc(CCl)n2)c(C)c1`, 98.9%.
Still for that read-out and setting: in the case of `Cc1cc(C)c(C)c(S(=O)(=O)N2CCN(c3ncnc4ccccc34)CC2)c1C` it was 40.2%; in that of `COc1ccc(CC(N)c2csc(NC(=O)c3cc(C(C)(C)C)nn3Cc3ccccc3)n2)cc1` (stereo not given), 52.9%; in that of `Cc1ccc2nc(-c3ccc(NC(=O)CCN4C(=O)c5ccccc5C4=O)cc3)sc2c1`, 73.7%.
Regarding `N=c1oc2cc(O)ccc2cc1C(=O)Nc1ccc(Cl)cc1`, the activity stood at 34.3%.
Take `CC(=O)c1c(C)[nH]c(C(=O)Nc2nc(C)cs2)c1C`: the activity is 80.2%.
For `CC(=O)c1cc(F)ccc1OCC(=O)Nc1ccc2c(c1)OCO2`, the activity is 72.3%.
Same read-out and setting: then `Cc1ccc(Nc2nc(N)c3ccccc3n2)cc1C`, with 83%; and `COc1ccc(C(=O)c2c[nH]c3ccccc23)cc1`, with 45.4%; and `COc1cc(/C=C/c2nc3ccccc3c(=O)[nH]2)ccc1OC(F)F`, with 55.6%.
Regarding `CCOc1ccccc1CNC(=O)C1CCN(c2nnc(C)c3c(C)n(-c4ccc(C)cc4)nc23)CC1`, the activity turned out to be 48.9%.
Take `Cc1ccc(/C=C/C2=NN(C)C(=O)CC2)cc1`: the activity turned out to be 46.6%.
Turning to `CCCC(=O)OCCNc1cc(Sc2nccn2C)c2nonc2c1[N+](=O)[O-]`, the activity was found to be 35.8%.
Same read-out and setting: then `CCOC(=O)Cc1csc(NC(=O)c2cc3c(s2)CCCC3)n1`, with 56.7%; and `Cc1ccc(CS(=O)(=O)c2ncc(Cl)c(C(=O)Nc3nnc(C(C)C)s3)n2)cc1`, with 67.5%; and `CC(=O)Nc1sc2c(c1-c1nc3ccccc3s1)CN(C(C)C)CC2`, with 38%.
Still for that read-out and setting: in the case of `Oc1ccc(-c2nnc(SCC3CCCCC3)o2)cc1` it was 70.1%.

Tested on in another assay: not listed separately; in the data active means activity above about 50%; inactive means the rest
The description is as above. The following applies: NB7 neuroblastoma + caspase-8, without TRAIL, luminescence viability, without TRAIL, mean of runs, at 10 µM.
In the case of `C=CCn1c(C)cc(C(=O)COC(=O)c2n[nH]c(=O)c3ccccc23)c1C`, the activity amounted to 57.4%.
In the case of `CC(C)(C)OC(=O)NCc1ccc(NC(=O)c2nc[nH]c2C(=O)NCCCNC(=O)c2[nH]cnc2C(=O)Nc2ccc(CNC(=O)OC(C)(C)C)cc2)cc1`, the activity was 69.1%.
Regarding `C=CCOc1ccc(/C=C/C(C)=N\O)cc1`, the activity amounted to 71.7%.
As for `CSc1nnc(NC(=O)c2ccc3c(c2)OCO3)s1`, the activity came to 78.7%.
On the same count and under the same terms, then `COC(=O)[C@@H]1Cc2c([nH]c3ccccc23)C(C)(C)N1C(=O)CCl`, with 98%; and `COc1ccc(C=C2C=C(C(C)(C)C)C(=O)C(C(C)(C)C)=C2)cc1OC`, with 98.8%.
Same read-out and setting: in the case of `Cc1ccc2nc(-c3ccccn3)oc2c1` it was 64.1%; in that of `Nc1c(-c2ccccc2)cnn1-c1ccccc1`, 40.4%; in that of `Cc1cc(C)cc(N2C(N)=NC(N)=NC2c2ccccc2F)c1` (stereo not given), 72.4%.
On to `Cc1ccc(C2CC(c3cccs3)=NN2C(=O)CCl)cc1` (stereo not given), for which the activity was 98%.
Still for that read-out and setting: then `CCc1ccc2nc(N(CCCN(C)C)C(=O)c3ccc(S(=O)(=O)N4CCc5ccccc5C4)cc3)sc2c1`, with 64%.
Turning to `O=C(Nc1ccc(N2CCOCC2)c(F)c1)c1cccs1`, the activity was found to be 63.3%.
`CCN(CC)c1ccc(NC(=O)c2ccco2)cc1`: the activity is 50.3%.
The same measure, in the same setting: then `O=C(NC(=S)Nc1nc2ccccc2s1)c1ccco1`, with 64.4%; and `COc1ccc(C2c3ccc4ccccc4c3Oc3ncn(CCCN(C)C)c(=N)c32)cc1` (stereo not given), with 76.8%.
On the same count and under the same terms, in the case of `Cc1ccc(-c2cc(C(=O)N/N=C/c3ccc([N+](=O)[O-])o3)c3ccccc3n2)o1` it was 73.7%.
`CCOc1ccc(OCC)c(NC(=O)C2CCN(c3nn4c(=O)cc(C)nc4s3)CC2)c1`: the activity is 81.3%.
Regarding `O=C(Nc1nc2ccccc2[nH]1)c1ccc(F)cc1`, the activity was 91%.
Same read-out and setting: then `CCc1ccc(-n2nc3cc(C)c(N)cc3n2)cc1`, with 51.1%; and `COc1ccc(C(=O)O/N=C(\N)c2ccccc2Cl)cc1OC`, with 92.8%.
On the same count and under the same terms, then `O=C(Nc1ccc2c(c1)OCCO2)c1ccc(Br)s1`, with 66.8%.
Take `COc1ccc2c(=O)cc(-c3ccccc3)n(C)c2c1`: the activity is 60.1%.
Still for that read-out and setting: then `Cc1cccn2c(=O)c3cc(C(=O)NCCc4ccccc4)c(=N)n(Cc4ccco4)c3nc12`, with 5.95%; and `Cc1ccc(Nc2nc(N)nc(CCl)n2)c(C)c1`, with 98.6%.
The same measure, in the same setting: in the case of `Cc1cc(C)c(C)c(S(=O)(=O)N2CCN(c3ncnc4ccccc34)CC2)c1C` it was 40.1%.
As for `COc1ccc(CC(N)c2csc(NC(=O)c3cc(C(C)(C)C)nn3Cc3ccccc3)n2)cc1` (stereo not given), the activity stood at 90.5%.
Same read-out and setting: in the case of `Cc1ccc2nc(-c3ccc(NC(=O)CCN4C(=O)c5ccccc5C4=O)cc3)sc2c1` it was 63.9%.
`N=c1oc2cc(O)ccc2cc1C(=O)Nc1ccc(Cl)cc1`: the activity came out at 39.3%.
Same read-out and setting: then `CC(=O)c1c(C)[nH]c(C(=O)Nc2nc(C)cs2)c1C`, with 82.6%.
Same read-out and setting: then `CC(=O)c1cc(F)ccc1OCC(=O)Nc1ccc2c(c1)OCO2`, with 68.3%.
Still for that read-out and setting: then `Cc1ccc(Nc2nc(N)c3ccccc3n2)cc1C`, with 78%; and `COc1ccc(C(=O)c2c[nH]c3ccccc23)cc1`, with 26.6%; and `COc1cc(/C=C/c2nc3ccccc3c(=O)[nH]2)ccc1OC(F)F`, with 54.7%.
On to `CCOc1ccccc1CNC(=O)C1CCN(c2nnc(C)c3c(C)n(-c4ccc(C)cc4)nc23)CC1`, for which the activity was determined as 63.5%.
For `Cc1ccc(/C=C/C2=NN(C)C(=O)CC2)cc1`, the activity was determined as 40.1%.
Regarding `CCCC(=O)OCCNc1cc(Sc2nccn2C)c2nonc2c1[N+](=O)[O-]`, the activity turned out to be 97.2%.
As for `CCOC(=O)Cc1csc(NC(=O)c2cc3c(s2)CCCC3)n1`, the activity came out at 58.8%.
On to `Cc1ccc(CS(=O)(=O)c2ncc(Cl)c(C(=O)Nc3nnc(C(C)C)s3)n2)cc1`, for which the activity was found to be 59.3%.
On the same count and under the same terms, in the case of `CC(=O)Nc1sc2c(c1-c1nc3ccccc3s1)CN(C(C)C)CC2` it was 73.8%.
For `Oc1ccc(-c2nnc(SCC3CCCCC3)o2)cc1`, the activity amounted to 84.3%.
